Results taken from PubChem BioAssay (NCI).
This is part of a sample that, as a whole, favours compounds with a hit. Of some 79,000 tested, about 15% had one in any assay. No stated cut-off is given here; in the data, active means growth inhibition above about 70%; inactive means the rest. Where a SMILES comes first, the peptide text is derived from it. The star is where a group is joined. For = O=C*

What was measured:
[1] = NCI Yeast Anticancer Drug Screen. Data for the rad50 strain (AID 155);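 further: 0% = growth of vehicle-only cultures of the same strain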; conditions: S. cerevisiae rad50 strain growth inhibition; at 50.0 µM; stronger effect = higher value
Method in brief: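 Vehicle-treated cultures provide the reference for the growth inhibition reported for compound-exposed, repair-deficient yeast.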

[2] = NCI Yeast Anticancer Drug Screen. Data for the mec2-1 strain (AID 157); conditions: S. cerevisiae mec2-1 strain, at 50.0 µM, stronger effect = higher value
Method in brief: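 Strain: mec2-1 (DNA repair/cell cycle alteration). Compound exposure, then growth measured; inhibition expressed relative to vehicle.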

[3] = NCI Yeast Anticancer Drug Screen. Data for the sgs1 mgt1 strain (AID 161);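 further: 0% = growth of cultures given vehicle only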; conditions: S. cerevisiae sgs1 mgt1 strain, at 50.0 µM, stronger effect = higher value
Method in brief: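 Test agents were incubated with a DNA-repair-mutant yeast strain. Growth was then read and compared against vehicle-treated controls.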

[4] = NCI Yeast Anticancer Drug Screen. Data for the cln2 rad14 strain (AID 165);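 further: 0% = growth equal to vehicle treated cultures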; conditions: S. cerevisiae cln2 rad14 strain, at 50.0 µM, stronger effect = higher value
Method in brief: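 Compounds are applied to the cln2 rad14 yeast strain, and growth is then compared with that of vehicle-treated cultures to give inhibition.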

[5] = NCI Yeast Anticancer Drug Screen. Data for the bub3 strain (AID 167); conditions: S. cerevisiae bub3 mutant strain, at 50.0 µM, stronger effect = higher value
Method in brief: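 Mutant yeast screening strain plus compound; vehicle-treated cultures serve as the 0% inhibition reference.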

[6] = NCI Yeast Anticancer Drug Screen. Data for the mlh1 rad18 strain (AID 175); conditions: S. cerevisiae mlh1 rad18 strain growth inhibition; at 50.0 µM; stronger effect = higher value
Method in brief: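 Read-out is yeast growth inhibition, calculated against vehicle-only controls. The compound was applied to a strain engineered with DNA damage repair alterations.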

Measured: growth inhibition

COC1OCC(O)C(O)C1OC (centres undefined)
inactive: [1] -11% | [2] -13.4% | [3] -16.2% | [4] -25.1% | [5] -8.55% | [6] -19.1%

C[N+]1(C)C/C(=C\c2ccncc2)C(=O)/C(=C/c2ccncc2)C1
inactive: [1] 0.3% | [2] -2.45% | [3] 14.3% | [4] 5.3% | [5] 1.1% | [6] -10.2%

CC(C)(C)C(=O)N1C(C(=O)O)Cc2ccccc2[C@@H]1Cc1ccccc1 (some centres undefined)
inactive: [1] -6.9% | [2] -7.25% | [3] -16.1% | [4] 22.5% | [5] -11.1% | [6] -29.5%

CC1(C)OC2OC(COC(=O)c3ccccc3)C(N3C(=O)c4ccccc4C3=O)C2O1 (centres undefined)
inactive: [1] 58.2% | [2] 9% | [3] 64.1% | [4] 30.1% | [5] 40.4% | [6] 49%

COC(=O)CCC1=C(C)C2=NC1=CC1=NC(=CC3=NC(=Cc4[nH]c(/c(=C\O)c4C)=C2)C(C=O)=C3C)C(C)=C1CCC(=O)OC
inactive: [1] 28.1% | [2] 16.5% | [3] 32.2% | [4] 26.9% | [5] 9.15% | [6] 11.6%

COc1cccc(N=Nc2c(-c3ccccc3)nn(C(=S)S)c2C)c1
inactive: [1] -2.6% | [2] 0.6% | [3] 17.6% | [4] -192% | [5] 19.3% | [6] 20.6%

COc1ccc(C)cc1CC(=O)O
inactive: [1] 7.5% | [2] 3.05% | [3] -21.4% | [4] 4.1% | [5] 6.25% | [6] -9.2%

CCOC(=O)C(NC(=O)NCc1ccc(F)cc1)C(F)(F)F (centres undefined)
inactive: [1] -46.7% | [2] 2.2% | [3] -31.5% | [4] 19.4% | [5] 51.9% | [6] -43.1%

O=c1[nH]cc(Nc2ccccc2)c(=O)[nH]1
inactive: [1] -1.1% | [2] 2.35% | [3] 4.95% | [4] -35.2% | [5] -29.6% | [6] -9.65%

O=S(=O)(c1ccccc1)c1cccc2c[n+]3ccccc3cc12
inactive: [1] 34.6% | [2] 9.35% | [3] 39.2% | [4] 24.6% | [5] 22.5% | [6] 24.9%

CC1CCCC(C(O)(C(=O)O)C2CCCCC2)C1 (centres undefined)
inactive: [1] 23.2% | [2] 12.6% | [3] 22.4% | [4] 13.1% | [5] 13.1% | [6] 26.6%

COc1ccc(OC)c(COC(=O)c2ccccc2)c1COC(=O)c1ccccc1
inactive: [1] 26.1% | [2] 3.9% | [3] 20.2% | [4] 4.2% | [5] 1.6% | [6] 5.7%

CNC(=O)NC(c1cc(OC)c(O)c(OC)c1)c1cc2c(cc1O)OCO2 (centres undefined)
inactive: [1] 29.5% | [2] 38.8% | [3] 11.8% | [4] 9.6% | [5] 8.05% | [6] 44.6%

CC(=O)O[C@H]1CC[C@]2(C)[C@H]3C(=O)C=C4[C@@H]5C[C@@](C)(C(=O)O)CC[C@]5(C)CC[C@@]4(C)[C@]3(C)CC[C@H]2C1(C)C
inactive: [1] 31.2% | [2] 23.8% | [3] 41.5% | [4] 52.1% | [5] 26% | [6] -5.75%

O=c1[nH]cc(NCCc2ccccc2)c(=O)[nH]1
inactive: [1] 0.75% | [2] -4% | [3] -17.4% | [4] -50.9% | [5] 7.4% | [6] 1.6%

O=C1CCC(c2nc3ccccc3[nH]2)N1Cc1cccs1 (centres undefined)
inactive: [1] -29.4% | [2] -37.1% | [3] -10.2% | [4] -21.9% | [5] -6.85% | [6] -8.55%

COc1ccc(CCN2C(=O)C(=O)N(c3ccc([N+](=O)[O-])cc3)C2=O)cc1OC
inactive: [1] 22.6% | [2] 1.45% | [3] -13.3% | [4] 8.6% | [5] 0.95% | [6] 8.55%

Cn1cnc([N+](=O)[O-])c1/N=C/c1ccccc1
inactive: [1] 0.1% | [2] 2.95% | [3] -3.95% | [4] -41.3% | [5] -28.5% | [6] -6.5%

OCC1OC(OC2CC3C(OC4OC(CO)C(O)C(O)C4O)CC(O)CC3OC2c2ccc(O)cc2)C(O)C(O)C1O (centres undefined)
inactive: [1] 18.1% | [2] 16.2% | [3] 21% | [4] 14.5% | [5] 11.8% | [6] 16.1%

COc1ccccc1NC(=O)CC(=O)n1nc(C)c(N=Nc2ccccc2C(=O)O)c1C
inactive: [1] -12.6% | [2] -25.3% | [3] -17.6% | [4] -14.9% | [5] -15.8% | [6] -9.5%

CCCc1cc(C(=O)OC/C(C)=N/O)c2ccccc2n1
inactive: [1] -8.15% | [2] 0.7% | [3] 11.3% | [4] -7.75% | [5] 24.6% | [6] 9.4%

CCOC(=O)c1cc2ccccc2oc1=O
inactive: [1] -15.2% | [2] 0.3% | [3] -8.75% | [4] 16.4% | [5] 9.25% | [6] 3.9%

CC1(C)OC(=O)ON(Cc2ccccc2)C1=O
inactive: [1] -4.45% | [2] -2.85% | [3] 2.2% | [4] 2.35% | [5] 3.3% | [6] -13.4%

O=P(O)(c1ccccc1Br)c1ccccc1Br
inactive: [1] 43.5% | [2] 10.6% | [3] 28% | [4] 26.2% | [5] 4.65% | [6] 20.2%

Cc1nc(-c2cccnc2)sc1C(=O)/C=C/c1ccc(Cl)cc1Cl
inactive: [1] 12.8% | [2] -2.05% | [3] 3.85% | [4] 8.55% | [5] 3.7% | [6] 8.95%

O=C(Nc1ccc(Cl)cc1Cl)C1C(=O)C(=O)N(c2ccc(Cl)cc2Cl)C1=O (centres undefined)
inactive: [1] 10.8% | [2] -10.1% | [3] -1.35% | [4] 26% | [5] 0.8% | [6] 14.4%

O=C1Nc2ccccc2CS1
inactive: [1] 0.55% | [2] -4.9% | [3] -2.1% | [4] -5.85% | [5] 6.95% | [6] -1.05%

O=C(c1ccccc1)N1C2C3CC(OCc4ccccc4)(OCc4ccccc4)C(O3)C21 (centres undefined)
inactive: [1] -8.35% | [2] -3.3% | [3] -16.4% | [4] -12.6% | [5] 16.8% | [6] -9.95%

O=c1cccc(CCc2ccccc2)[nH]1
inactive: [1] -8.85% | [2] -9.35% | [3] -9.6% | [4] 0.6% | [5] -0.55% | [6] -16.4%

Nc1ccc(S(=O)(=O)n2c(=O)oc3cc(Cl)ccc32)cc1
inactive: [1] 0.75% | [2] 5.75% | [3] 8.9% | [4] -6.7% | [5] 14.1% | [6] 19.8%

NC(=S)N/N=C/c1ccco1
inactive: [1] -26.2% | [2] -11.3% | [3] -18.3% | [4] -67.2% | [5] -23.9% | [6] -8.2%

CS1(=O)=NC(=O)C(N2C(=O)c3ccccc3C2=O)CC1 (centres undefined)
inactive: [1] 0.6% | [2] 4.9% | [3] -0.95% | [4] -17.4% | [5] 13.2% | [6] 5.5%

CCCN(CCC)CCc1cc(C(C)=O)n(S(=O)(=O)c2ccc(C)cc2)c1
inactive: [1] -10.2% | [2] -17.8% | [3] 0.3% | [4] 19.6% | [5] -7.35% | [6] 21.4%

O=C1OCCC1=P(c1ccccc1)(c1ccccc1)c1ccccc1
inactive: [1] -5.6% | [2] -30.9% | [3] 6.9% | [4] 9.45% | [5] -7.4% | [6] -4.85%

CSCCC(NC(=O)C(Cc1ccccc1)NC=O)C(=O)O (stereo not drawn) (For-Phe-Met-OH; configuration not given here)
inactive: [1] -12.1% | [2] -26.9% | [3] -10.5% | [4] 5.7% | [5] 19.4% | [6] -11.5%

C/C=C/C(=O)OCCc1ccccc1
inactive: [1] 21.8% | [2] 3.4% | [3] 3.75% | [4] -5.5% | [5] 12.8% | [6] 27.5%

C/C(=N\N)c1cnc(N)nc1C
inactive: [1] -2.75% | [2] 5.4% | [3] 7.65% | [4] -6.3% | [5] -11.7% | [6] -12.8%

CN(C)/C=N/c1cc(=O)n(C)c(=O)n1C
inactive: [1] 48.2% | [2] 13.4% | [3] 1.85% | [4] 2.9% | [5] -18.1% | [6] -16.4%

COc1cc(N=Nc2c[nH]c3ccccc23)c(OC)cc1N=Nc1ccc([N+](=O)[O-])cc1
inactive: [1] 26.3% | [2] 16.8% | [3] 0.6% | [4] -22% | [5] 13.7% | [6] 34.8%
